# Hit rate of the full screen: of about 5,500 compounds, about 2,000 (36%) were called active. Not shown: some 18% with an inconclusive outcome. The list shows a part of the results. A number with no mark means an inactive call. No stated cut-off is given here; in the data, active means normalized growth mostly below about 0.91 (no sharp cut-off); inconclusive means no clear call, values can overlap the other calls; inactive means mostly above about 0.92.
# Assay: chemical genetic growth profiling, strain panel (AID 1159580);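 further: tested at 20 µM; growth read once vehicle control cultures reached saturation at 30 °C; 1 = growth at the plate median or of vehicle wells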
# Settings: growth OD
structure (smiles),measurement,setting,value
Nc1nccs1,normalized growth,"S. cerevisiae deletion strains, locus YJL187C, strain SWE1 (second series), stronger effect = lower value",0.947
same,normalized growth,"S. cerevisiae deletion strains, locus YJL187C, strain SWE1, stronger effect = lower value",0.998
same,normalized growth,"S. cerevisiae deletion strains, locus YJR043C, strain POL32, stronger effect = lower value",0.985
same,normalized growth,"S. cerevisiae deletion strains, locus YKL009W, strain mrt4, stronger effect = lower value",0.985
same,normalized growth,"S. cerevisiae deletion strains, locus YKL068W, stronger effect = lower value",0.981
same,normalized growth,"S. cerevisiae deletion strains, locus YKL085W, strain MDH1 (second series), stronger effect = lower value",0.981
same,normalized growth,"S. cerevisiae deletion strains, locus YKL085W, strain MDH1, stronger effect = lower value",0.981
same,normalized growth,"S. cerevisiae deletion strains, locus YKL160W, strain elf1, stronger effect = lower value",0.98
same,normalized growth,"S. cerevisiae deletion strains, locus YKL190W, strain CNB1, stronger effect = lower value",0.992
same,normalized growth,"S. cerevisiae deletion strains, locus YKR001C, strain vps1, stronger effect = lower value",0.985
same,normalized growth,"S. cerevisiae deletion strains, locus YKR026C, strain gcn3, stronger effect = lower value",0.995
same,normalized growth,"S. cerevisiae deletion strains, locus YKR091W, strain srl3, stronger effect = lower value",0.998
same,normalized growth,"S. cerevisiae deletion strains, locus YLL001W, strain dnm1, stronger effect = lower value",0.947
same,normalized growth,"S. cerevisiae deletion strains, locus YLL026W, stronger effect = lower value",0.993
same,normalized growth,"S. cerevisiae deletion strains, locus YLL041C, strain sdh2, stronger effect = lower value",0.991
same,normalized growth,"S. cerevisiae deletion strains, locus YLR027C, strain aat2, stronger effect = lower value",0.988
same,normalized growth,"S. cerevisiae deletion strains, locus YLR039C, strain RIC1, stronger effect = lower value",0.929
same,normalized growth,"S. cerevisiae deletion strains, locus YLR058C, strain SHM2, stronger effect = lower value",0.974
same,normalized growth,"S. cerevisiae deletion strains, locus YLR102C, strain apc9, stronger effect = lower value",0.996
same,normalized growth,"S. cerevisiae deletion strains, locus YLR221C, strain rsa3, stronger effect = lower value",0.992
same,normalized growth,"S. cerevisiae deletion strains, locus YLR258W, strain gsy2, stronger effect = lower value",1
same,normalized growth,"S. cerevisiae deletion strains, locus YLR262C, strain YPT6 (second series), stronger effect = lower value",0.939
same,normalized growth,"S. cerevisiae deletion strains, locus YLR262C, strain YPT6, stronger effect = lower value",0.929
same,normalized growth,"S. cerevisiae deletion strains, locus YLR268W, strain sec22, stronger effect = lower value",0.968
same,normalized growth,"S. cerevisiae deletion strains, locus YLR320W, strain mms22, stronger effect = lower value",1
same,normalized growth,"S. cerevisiae deletion strains, locus YLR330W, strain CHS5, stronger effect = lower value",0.993
same,normalized growth,"S. cerevisiae deletion strains, locus YLR342W, strain FKS1 (second series), stronger effect = lower value",1.03
same,normalized growth,"S. cerevisiae deletion strains, locus YLR342W, strain FKS1, stronger effect = lower value",0.975
same,normalized growth,"S. cerevisiae deletion strains, locus YLR357W, strain rsc2, stronger effect = lower value",0.945
same,normalized growth,"S. cerevisiae deletion strains, locus YLR370C, strain arc18, stronger effect = lower value",0.991
same,normalized growth,"S. cerevisiae deletion strains, locus YLR371W, strain rom2, stronger effect = lower value",0.999
same,normalized growth,"S. cerevisiae deletion strains, locus YLR384C, strain iki3, stronger effect = lower value",0.976
same,normalized growth,"S. cerevisiae deletion strains, locus YLR418C, strain cdc73, stronger effect = lower value",1.03
same,normalized growth,"S. cerevisiae deletion strains, locus YML016C, strain PPZ1, stronger effect = lower value",0.984
same,normalized growth,"S. cerevisiae deletion strains, locus YML032C, strain rad52, stronger effect = lower value",0.984
same,normalized growth,"S. cerevisiae deletion strains, locus YML120C, strain ndi1, stronger effect = lower value",0.99
same,normalized growth,"S. cerevisiae deletion strains, locus YML124C, strain tub3, stronger effect = lower value",0.985
same,normalized growth,"S. cerevisiae deletion strains, locus YMR058W, strain fet3, stronger effect = lower value",0.988
same,normalized growth,"S. cerevisiae deletion strains, locus YMR078C, strain ctf18, stronger effect = lower value",0.979
same,normalized growth,"S. cerevisiae deletion strains, locus YMR125W, strain sto1, stronger effect = lower value",0.988
same,normalized growth,"S. cerevisiae deletion strains, locus YMR129W, stronger effect = lower value",0.996
same,normalized growth,"S. cerevisiae deletion strains, locus YMR205C, strain PFK2, stronger effect = lower value",0.983
same,normalized growth,"S. cerevisiae deletion strains, locus YMR223W, strain ubp8, stronger effect = lower value",1.04
same,normalized growth,"S. cerevisiae deletion strains, locus YMR231W, strain pep5, stronger effect = lower value",0.99
same,normalized growth,"S. cerevisiae deletion strains, locus YMR307W, strain GAS1, stronger effect = lower value",1.07
same,normalized growth,"S. cerevisiae deletion strains, locus YNL067W, strain RPL9B, stronger effect = lower value",0.954
same,normalized growth,"S. cerevisiae deletion strains, locus YNL071W, strain lat1, stronger effect = lower value",1
same,normalized growth,"S. cerevisiae deletion strains, locus YNL128W, strain TEP1, stronger effect = lower value",1.01
same,normalized growth,"S. cerevisiae deletion strains, locus YNL209W, strain ssb2, stronger effect = lower value",0.991
same,normalized growth,"S. cerevisiae deletion strains, locus YNL233W, strain BNI4, stronger effect = lower value",0.96
same,normalized growth,"S. cerevisiae deletion strains, locus YNL248C, strain rpa49, stronger effect = lower value",1.02
same,normalized growth,"S. cerevisiae deletion strains, locus YNL250W, strain rad50, stronger effect = lower value",0.989
same,normalized growth,"S. cerevisiae deletion strains, locus YNL271C, strain bni1, stronger effect = lower value",0.978
same,normalized growth,"S. cerevisiae deletion strains, locus YNL298W, strain CLA4, stronger effect = lower value",0.999
same,normalized growth,"S. cerevisiae deletion strains, locus YNL307C, strain MCK1, stronger effect = lower value",0.988
same,normalized growth,"S. cerevisiae deletion strains, locus YNL322C, strain KRE1 (second series), stronger effect = lower value",0.985
same,normalized growth,"S. cerevisiae deletion strains, locus YNR049C, strain mso1, stronger effect = lower value",0.987
same,normalized growth,"S. cerevisiae deletion strains, locus YNR052C, strain pop2, stronger effect = lower value",0.998
same,normalized growth,"S. cerevisiae deletion strains, locus YOL006C, strain TOP1, stronger effect = lower value",0.899
same,normalized growth,"S. cerevisiae deletion strains, locus YOL012C, strain htz1",0.795
same,normalized growth,"S. cerevisiae deletion strains, locus YOL147C, strain pex11, stronger effect = lower value",0.993
same,normalized growth,"S. cerevisiae deletion strains, locus YOR001W, strain rrp6, stronger effect = lower value",0.983
same,normalized growth,"S. cerevisiae deletion strains, locus YOR061W, strain CKA2, stronger effect = lower value",0.958
same,normalized growth,"S. cerevisiae deletion strains, locus YOR069W, strain VPS5, stronger effect = lower value",0.99
same,normalized growth,"S. cerevisiae deletion strains, locus YOR070C, strain gyp1, stronger effect = lower value",0.999
same,normalized growth,"S. cerevisiae deletion strains, locus YOR080W, strain dia2, stronger effect = lower value",0.977
same,normalized growth,"S. cerevisiae deletion strains, locus YOR083W, strain WHI5, stronger effect = lower value",0.971
same,normalized growth,"S. cerevisiae deletion strains, locus YOR106W, strain vam3, stronger effect = lower value",0.955
same,normalized growth,"S. cerevisiae deletion strains, locus YOR136W, strain idh2, stronger effect = lower value",0.988
same,normalized growth,"S. cerevisiae deletion strains, locus YOR144C, strain elg1, stronger effect = lower value",0.992
same,normalized growth,"S. cerevisiae deletion strains, locus YOR184W, strain ser1, stronger effect = lower value",0.914
same,normalized growth,"S. cerevisiae deletion strains, locus YOR265W, strain rbl2, stronger effect = lower value",0.997
same,normalized growth,"S. cerevisiae deletion strains, locus YOR270C, strain vph1, stronger effect = lower value",0.638 (active)
same,normalized growth,"S. cerevisiae deletion strains, locus YOR290C, strain snf2, stronger effect = lower value",0.945
same,normalized growth,"S. cerevisiae deletion strains, locus YOR316C, strain cot1, stronger effect = lower value",0.979
same,normalized growth,"S. cerevisiae deletion strains, locus YPL051W, strain arl3, stronger effect = lower value",0.965
same,normalized growth,"S. cerevisiae deletion strains, locus YPL078C, strain atp4, stronger effect = lower value",0.969
same,normalized growth,"S. cerevisiae deletion strains, locus YPL106C, strain sse1, stronger effect = lower value",0.958
same,normalized growth,"S. cerevisiae deletion strains, locus YPL240C, strain hsp82, stronger effect = lower value",0.994
same,normalized growth,"S. cerevisiae deletion strains, locus YPR119W, strain clb2, stronger effect = lower value",0.988
same,normalized growth,"S. cerevisiae deletion strains, locus YPR141C, strain kar3, stronger effect = lower value",0.973
same,normalized growth,"S. cerevisiae deletion strains, locus YPR163C, strain tif3, stronger effect = lower value",0.985
same,normalized growth,"S. cerevisiae deletion strains, locus YPR167C, strain met16, stronger effect = lower value",0.993
same,normalized growth,"S. cerevisiae deletion strains, strain wtn01, stronger effect = lower value",1.01
same,normalized growth,"S. cerevisiae strains, strain wild type, stronger effect = lower value",0.984

# From PubChem BioAssay AID1159580 (chemical genetic matrix, 2015)
